Assay outcomes: PubChem BioAssay, several laboratories
Rows were chosen to be rich in hits. Some 3.1% of all compounds tested hit in one or more screens of this group.
3CLpro inhibitor = SARS-CoV 3CLpro protease inhibition; P0C6X7; recombinant SARS-CoV 3CLpro, quenched FRET peptide cleavage; AID 1706; actives 0.14% (n = 290,000); inhibition, % at 6 µM; in the data active = inhibition above about 12%
FadD28 FP inh = M. tuberculosis FadD28 bisubstrate binding inhibition; FadD28 bisubstrate probe binding, fluorescence polarization; inhibition, % at 12.5 µM; actives 0.22% (n = 360,000); AID 588549; in the data active = inhibition above about 8.5%, passing the limit was not always enough
BioA inh = blocks M. tuberculosis BioA enzyme activity. purified M. tuberculosis BioA enzyme, plate reader. AID 602481. inhibition, % at 9.99 µM. actives 0.096% (n = 360,000); in the data active = inhibition above about 40%
Mtb FBA inh = Mtb fructose-bisphosphate aldolase inhibition | P9WQA3 | purified M. tuberculosis FBA, fluorescence read-out | inhibition, % at 1 µM | actives 2.3% (n = 360,000) | AID 588726;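 note: 0% = vehicle and 100% = reference inhibitor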
Target sequence (P9WQA3 whole entry, looked up): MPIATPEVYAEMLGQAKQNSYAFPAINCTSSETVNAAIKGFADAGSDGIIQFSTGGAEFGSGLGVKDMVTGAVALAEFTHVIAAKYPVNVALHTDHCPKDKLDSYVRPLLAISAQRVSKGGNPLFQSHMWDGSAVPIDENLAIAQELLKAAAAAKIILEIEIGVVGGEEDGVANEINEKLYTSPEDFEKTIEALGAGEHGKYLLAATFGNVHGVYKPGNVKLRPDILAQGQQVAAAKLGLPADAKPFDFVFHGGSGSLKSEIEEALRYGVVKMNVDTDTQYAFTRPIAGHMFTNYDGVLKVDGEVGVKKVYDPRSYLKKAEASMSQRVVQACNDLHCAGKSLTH
GDH-TPI counter-1 = counter-screen for M. tuberculosis FBA inhibitors: GDH-TPI coupled enzymes | inhibition, % at 4.8 µM | actives 1.2% (n = 360,000) | GDH-TPI coupled enzyme counterscreen, NADH absorbance | AID 588335; in the data active = inhibition above about 30%;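 note: 0% = DMSO wells and 100% = wells lacking the enzyme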
Mtb FBA confirm = Mtb FBA inhibition, confirmed; shares compounds with Mtb FBA inh; inhibition, % at 1 µM; purified M. tuberculosis FBA, fluorescence read-out; actives 78% (n = 5,600);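 note: 0% = vehicle wells and 100% = reference inhibitor wells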
GDH-TPI counter-2 = GDH-TPI inhibition counter-screen for FBA inhibitors | shares compounds with Mtb FBA inh | GDH-TPI coupled enzyme counterscreen, fluorescence | inhibition, % at 1 µM | actives 81% (n = 5,600) | AID 652141; in the data active = inhibition above about 10%
GDH-TPI DR = inhibits GDH-TPI coupling enzymes in dose response. shares compounds with Mtb FBA inh. GDH-TPI coupled enzyme assay, fluorescence, artifact counterscreen. IC50, µM. actives 79% (n = 170). AID 652145; call rule not given here
An asterisk follows results filed as active; u = inconclusive; x = not tested or not shown; + = active, no number; ! = not active in a repeat. Cut-off read from the data, not from the text of the source, unless noted: active = inhibition above about 27%; inactive = the rest.

SMILES | 3CLpro inhibitor | FadD28 FP inh | BioA inh | Mtb FBA inh | GDH-TPI counter-1 | Mtb FBA confirm | GDH-TPI counter-2 | others
CC1CC(C)CN(C(=O)c2cc(-c3ccccn3)nc3ccccc23)C1 (configuration not stated) | -2 | -1 | x | 2 | 10 | x | x
COc1ccc(-n2c(C)nnc2SCC(=O)NC2CC2)cc1 | 2 | -1 | 0 | 92* | -3 | 42* | 34*
Cn1c(N)c(S(=O)(=O)c2ccc(Br)cc2)c2nc3ccccc3nc21 | 3 | -2 | -1 | 107* | 29 | 19 | 18*
CCOc1c2ccc(C(=O)NCc3ccco3)cc2nn1CCOC | 2 | 0 | -1 | 39* | 6 | + | +
COc1ccc(NC(=O)Nc2ccc3c(c2)C(=O)N([C@H](C)CO)C[C@H](C)[C@H](CN(C)C(=O)Nc2ccc(C(F)(F)F)cc2)O3)cc1 | x | x | -1 | x | x | x | x
N#Cc1ccc(OCC(O)CN2CCN(CC(O)COc3ccc(C#N)cc3)CC2)cc1 (configuration not stated) | -3 | 0 | -1 | -1 | 5 | x | x
CCOC(=O)c1cc(-c2ccc(Cl)cc2)nc2c1c(=O)[nH]c(=O)n2CCOC | -4 | -3 | x | 53* | 7 | 68* | 46*
CCOC(=O)N1CCN(C(=O)COC(=O)c2ccc(O)cc2O)CC1 | -9 | 1 | -1 | 1 | -2 | x | x
O=C(NCc1cccnc1)c1cnn2ccccc12 | -4 | -3 | 0 | 30* | 6 | 193* | 140*
Cc1c(Nc2c3ccccc3nc3ccccc23)c(=O)n(-c2ccccc2)n1C | 2 | -1 | x | 109* | 6 | -2 | -1
CC1(C(=O)NCC2CC2)Cc2c(-c3ccc4c(c3)OCO4)ccnc2O1 (configuration not stated) | x | -3 | 1 | 88* | 11 | 76* | 51*
C[C@@H]1CN([C@H](C)CO)C(=O)c2cccc(NC(=O)C3CCCCC3)c2O[C@H]1CN(C)C(=O)Nc1ccccc1 | x | x | 0 | x | x | x | x
COc1ccccc1N(C(=O)CCl)c1cn(C(C)=O)c2ccccc12 | 2 | -2 | 4 | 1 | 1 | x | x
COc1ccc(CN2C(=O)NC(=O)/C(=C\c3ccco3)C2=O)cc1 | 2 | u | -1 | 0 | 3 | x | x
CCn1nc2cc(C(=O)NCC34CC5CC(CC(C5)C3)C4)ccc2c1OC | -2 | 2 | -1 | 28* | 11 | 14 | -5 | GDH-TPI DR=4*
C[C@H](CO)N1C[C@H](C)[C@H](CN(C)C(=O)Nc2cccc3ccccc23)Oc2c(NC(=O)C3CCCCC3)cccc2C1=O | x | x | 0 | x | x | x | x
C[C@H]1CN([C@@H](C)CO)C(=O)c2cc(NC(=O)C3CC3)ccc2O[C@@H]1CN(C)S(=O)(=O)c1ccc(F)cc1 | x | x | -2 | x | x | x | x
Cc1nn(CCc2nn[nH]n2)c2nc(C(F)(F)F)cc(C(F)(F)F)c12 | 4 | -1 | -1 | 39* | -10 | x | +
COc1ccc(NC(=O)CN(C)C(=O)c2cc(-c3ccco3)nc3ccccc23)cc1 | x | -1 | 0 | 45* | 14 | + | +
CCOc1cccc2sc(N(CCN(C)C)C(=O)/C=C/c3cccs3)nc12 | -6 | -7 | -1 | -6 | 4 | x | x
Nc1nccnc1C(=O)OCc1nc2sc3c(c2c(=O)[nH]1)CCCC3 | x | -4 | -1 | 40* | 9 | + | +
COCc1cn(CC[C@H]2CC[C@H](NC(=O)Nc3ccc(OC)cc3)[C@H](CO)O2)nn1 | x | x | 4 | x | x | x | x
CCC(=O)Nc1c(-c2ccc3ccccc3c2)nc2ccccn12 | -4 | 0 | -6 | 50* | 15 | 62* | 75*
C[C@H](CO)N1C[C@H](C)[C@H](CN(C)S(=O)(=O)c2ccccc2)Oc2ccc(NC(=O)C3CC3)cc2CC1=O | x | x | 0 | x | x | x | x
CCOC(=O)N(NC(=O)C(O)(C(C)C)C(C)C)c1ccccc1 | 1 | 1 | x | 101* | 7 | 47* | 55*
SMILES | 3CLpro inhibitor | FadD28 FP inh | BioA inh | Mtb FBA inh | GDH-TPI counter-1 | Mtb FBA confirm | GDH-TPI counter-2 | others
CO[C@@H]1CN(C)C(=O)c2ccc(NC(=O)C3CCOCC3)cc2OC[C@@H](C)N(C(=O)C2CCOCC2)C[C@H]1C | x | x | -3 | x | x | x | x
COc1cccc(NC(=O)CSc2nc3c(sc4ccccc43)c(=O)n2CCN(C)C)c1 | 1 | -6 | x | 47* | 8 | 4 | 0
C[C@H](NC(=O)C[C@H]1CC[C@@H](NC(=O)CN2CCOCC2)[C@H](CO)O1)c1ccccc1 | x | x | -3 | x | x | x | x
CC(C)(C)c1ccc(C(=O)Nc2nnc(C3=COCCO3)o2)cc1 | 4 | 3 | 0 | 0 | 4 | x | x
COc1cccc(-c2ccc3c(c2)[C@@H]2[C@@H](CCN2C(=O)c2cccc(F)c2)[C@@H](CO)N3)c1 | x | x | -2 | x | x | x | x
Cc1ccc(S(=O)(=O)Nc2ccc3c(c2)CC(=O)N([C@H](C)CO)C[C@@H](C)[C@@H](CN(C)C(=O)Nc2c(C)noc2C)O3)cc1 | x | x | 0 | x | x | x | x
Cc1cccc(N/N=C2/COC(C)(C)CC2=O)c1 | -3 | -1 | 0 | 3 | 8 | x | x
CNC(=O)C[C@H]1CC[C@H]2[C@@H](COC[C@H](O)CN2C(=O)Nc2cccc(OC)c2)O1 | x | x | 0 | x | x | x | x
O=C(N/C(=C\c1cccc([N+](=O)[O-])c1)C(=O)N1CCOCC1)c1ccco1 | -2 | x | -1 | 65* | 20 | 176* | 142*
COc1ccc(-c2ccc3c(c2)[C@@H]2[C@@H](CCN2C(=O)Cc2ccccn2)[C@@H](CO)N3C)cc1 | x | x | 3 | x | x | x | x
CC(=O)c1ccc(NC(=O)c2ccc([N+](=O)[O-])o2)cc1 | -6 | 0 | 0 | -1 | 28 | x | x
COCC(=O)N(C)C[C@@H]1Oc2cc(-c3ccc(C#N)cc3)ccc2S(=O)(=O)N([C@H](C)CO)C[C@H]1C | x | x | -2 | x | x | x | x
CCCNC(=O)c1oc2ccc3c(c2c1C)C(=O)CC(C)(C)O3 | 4 | -3 | 0 | 36* | 12 | 55* | 51*
COc1ccc(-c2nnc(-c3cccnc3)o2)cc1 | -1 | -2 | 11 | 83* | -3 | 154* | 126*
COc1ccc2[nH]c(C(=O)NCCCN3CCCC3=O)c(C)c2c1 | 0 | 0 | 2 | 58* | -1 | -5 | -2
O=C(N/N=C/c1ccc(OCc2ccccc2)cc1)c1ccco1 | -2 | -4 | 0 | -4 | 13 | x | x
CCN1CCN(Cc2ccc(NC(=O)c3ccc(C)c(NC(=O)c4cccc5[nH]ccc45)c3)cc2C(F)(F)F)CC1 | x | -3 | -1 | 30*! | -10 | + | +
O=c1nc(-c2ccccc2)n(-c2ccc(Cl)cc2)[nH]1 | 1 | -3 | -1 | 28* | -2 | 128* | 105*
Cc1ccc2c(n1)sc1c(-c3ccccc3)c(C#N)c(N)nc12 | -6 | -3 | 1 | 69* | 20 | 163* | 168*
Nc1ccc(-c2nc3ncccc3o2)c(Cl)c1 | 0 | -1 | 2 | 91* | 47* | 1 | 3
CC(Oc1ccc2c3c(c(=O)oc2c1)CCCC3)C(=O)NCc1ccncc1 (configuration not stated) | 2 | -4 | 4 | 51* | -6 | 7 | -3
C[C@@H]1CN([C@H](C)CO)C(=O)c2cc(NS(=O)(=O)c3ccc(F)cc3)ccc2O[C@H]1CN(C)S(C)(=O)=O | x | x | -1 | x | x | x | x
C=CCn1c(/N=C/c2ccc(N(C)C)cc2)nc2ccccc21 | -1 | 1 | -3 | -3 | 28 | x | x
